In PubChem BioAssay:
The source made the active and inactive calls.

Key:
Albumin (Bos taurus) = Albumin (Bos taurus) (UniProt P02769); assay: compounds binding labelled BSA control protein – biochemical, small-molecule microarray, Alexa647 label, 635/667 nm fluorescence, artefact control for SMM control protein annotation, profiling panel (AID 1118); settings: BSA-A647 binding, fluorescence 635 nm, higher = more signal;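 further: score merges 667 nm emission intensity and signal-to-noise per printed compound spot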
[1] = probe aXIP binding to arrayed compounds – biochemical, NeuroSMM set, 635/667 nm fluorescence, primary screen (AID 1119); settings: small-molecule microarray, higher = more signal, called active from +8 up or from −8 down;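 further: probe is the protein aXip251-270 applied at 1 µg/mL to compound-printed slides; binding of probe to printed compounds measured as 667 nm fluorescence plus signal to noise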
[2] = probe aNOTCH3 binding on compound microarray – biochemical, small-molecule microarray, 635/667 nm fluorescence, primary screen (AID 1120); settings: higher = more signal;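 further: probe is a biotin-tagged antibody raised against NOTCH3 rather than NOTCH3 protein; score merges spot fluorescence near 667 nm with spot signal to noise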
[3] = probe aNOTCH2 binding on compound microarray – biochemical, small-molecule microarray, 635/667 nm fluorescence, primary screen (AID 1121); settings: higher = more signal;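 further: score merges feature fluorescence read at 667 nm with its signal to noise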
[4] = target: Carbonic anhydrase 2 (Homo sapiens) (UniProt P00918); assay: compounds binding carbonic anhydrase 2 – biochemical, small-molecule microarray, Alexa647-labelled CAII, profiling panel (AID 1122); settings: CAII-A647 binding fluorescence, higher = more signal
[5] = COS7 lysate on small-molecule microarray, probe aHis, 635 nm (AID 1123); settings: COS7 cell lysate, fluorescence, higher = more signal;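 further: z-score combines 667nm fluorescence intensity with signal-to-noise per printed compound spot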
[6] = probe aLAP1 signal on lysate-treated microarray – cell lysate, small-molecule microarray, COS7 lysate, primary screen (AID 1124); settings: probe aLAP1, fluorescence, higher = more signal;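 further: lysate comes from COS7 cells expressing LAP1 and is applied at 0.3 µg/mL; score merges spot fluorescence near 667 nm with signal-to-noise over triplicate slides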
Sam68 (KHDRBS1) = assay: compounds binding KHDRBS1 protein – biochemical, small-molecule microarray, 635 nm fluorescence, primary screen (AID 1125); settings: higher = more signal;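 further: score merges 667 nm channel intensity with signal to noise over triplicate slides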
[7] = test system: Chordin-like protein 2 (CHRDL2); assay: compounds binding chordin-like 2 – biochemical, small-molecule microarray, 635 nm fluorescence, primary screen (AID 1126); settings: fluorescence 635 nm, higher = more signal;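 further: printed compound slides probed with Chrdl2 protein at 4 µg/mL for 1 h at 4 C; score merges 667 nm emission intensity with signal to noise over three replicate slides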
[8] = target: Concanavalin-A (Canavalia ensiformis) (UniProt P02866); assay: compounds binding concanavalin A lectin – biochemical, small-molecule microarray, Alexa647 label, 635 nm, artefact control for SMM control protein annotation, primary screen (AID 1127); settings: ConA-A647 binding fluorescence, higher = more signal;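 further: z combines 667 nm emission intensity with signal-to-noise across three replicate slides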
[9] = compounds binding Alexa647 anti-His antibody – biochemical, small-molecule microarray, 635 nm fluorescence, artefact control for SMM control protein annotation, primary screen (AID 1128); settings: higher = more signal;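 further: score merges feature fluorescence with signal-to-noise for each printed compound spot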
[10] = test system: Human papillomavirus type 1a E7 protein (residues 1-88); assay: HPV1a E7 small-molecule binders, primary screen, biochemical, small-molecule microarray, residues 1-88, 635 nm (AID 1129); settings: small-molecule microarray binding, fluorescence 635 nm; higher = more signal
[11] = target: Focal adhesion kinase 1 (Homo sapiens) (UniProt Q05397); assay: PTK2 protein binding on printed compound slides – biochemical, small-molecule microarray, 635/667 nm fluorescence, BSA, DTT, primary screen (AID 1130); settings: 635 nm fluorescence, higher = more signal;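 further: composite of spot emission at 667 nm and signal to noise over triplicate slides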
[12] = test system: Fibrinogen (Alexa647-labelled); assay: Alexa647-fibrinogen binding to printed small molecules – biochemical, small-molecule microarray, 635/667 nm fluorescence, artefact control for SMM control-protein annotation, profiling panel (AID 1131); settings: fibrinogen-A647 binding fluorescence, higher = more signal;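 further: z-score merges 667 nm fluorescence with per-spot signal-to-noise over triplicate slides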
[13] = target: Follistatin (Homo sapiens) (UniProt P19883); assay: FST protein binding to printed compounds – biochemical, small-molecule microarray, 635/667 nm fluorescence, primary screen (AID 1132); settings: 635 nm fluorescence, higher = more signal
[14] = target: Fibroblast growth factor 2 (Homo sapiens) (UniProt P09038); assay: basic fibroblast growth factor binding to printed compounds – biochemical, small-molecule microarray, 635/667 nm fluorescence, primary screen (AID 1133); settings: FGF2, fluorescence 635/667, higher = more signal
[15] = JC-1 mitochondrial potential readout, lung cancer cells – cell-based, A549, JC-1 fluorescence, basal, 24 h, 100 nL, profiling panel (AID 1138); settings: higher = more signal;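 further: A549 lung adenocarcinoma cells under basal conditions with no added stimulus; test concentration not given here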
Lefty1 = Lefty1 protein binding to printed compounds – biochemical, small-molecule microarray, 635/667 nm fluorescence, primary screen (AID 1139); settings: fluorescence 635/667, higher = more signal
[16] = test system: wheat germ agglutinin (Triticum aestivum), Alexa647-labelled; assay: Alexa647-WGA lectin binding to printed small molecules – biochemical, small-molecule microarray, 635/667 nm fluorescence, artefact control for SMM control-protein annotation, profiling panel (AID 1140); settings: WGA-A647 binding, 635 nm fluorescence, higher = more signal;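 further: score merges 667 nm feature emission with signal to noise over triplicate slides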
[17] = target: Luciferin 4-monooxygenase (Photinus pyralis) (UniProt P08659); assay: inhibition of purified Photinus pyralis luciferase – biochemical, luminescence, purified enzyme, 2006 set, primary screen (AID 1141); settings: purified firefly luciferase, SteadyGlo luminescence, 30 min; higher = more signal, called active from +8 up or from −8 down;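 further: cell-free assay with purified firefly luciferase at 100 ng per well in PBS; test concentration not given here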
Luciferin 4-monooxygenase (Photinus pyralis), sequence (P08659 whole entry, looked up): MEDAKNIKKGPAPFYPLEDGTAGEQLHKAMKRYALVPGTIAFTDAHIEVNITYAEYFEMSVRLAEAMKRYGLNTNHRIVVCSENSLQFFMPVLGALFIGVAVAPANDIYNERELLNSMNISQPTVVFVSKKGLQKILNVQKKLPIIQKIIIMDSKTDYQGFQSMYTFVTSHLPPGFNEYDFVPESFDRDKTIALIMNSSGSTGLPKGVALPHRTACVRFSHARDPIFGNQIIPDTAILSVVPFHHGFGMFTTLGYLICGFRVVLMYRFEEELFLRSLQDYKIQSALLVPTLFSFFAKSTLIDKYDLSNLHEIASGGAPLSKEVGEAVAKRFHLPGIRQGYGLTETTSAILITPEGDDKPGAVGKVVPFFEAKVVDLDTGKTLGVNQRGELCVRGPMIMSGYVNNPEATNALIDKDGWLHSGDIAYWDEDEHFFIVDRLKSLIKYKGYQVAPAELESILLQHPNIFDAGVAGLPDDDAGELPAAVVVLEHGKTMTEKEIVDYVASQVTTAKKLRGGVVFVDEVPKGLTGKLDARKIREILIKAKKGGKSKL

Focal adhesion kinase 1 (Homo sapiens), sequence (Q05397 whole entry, looked up): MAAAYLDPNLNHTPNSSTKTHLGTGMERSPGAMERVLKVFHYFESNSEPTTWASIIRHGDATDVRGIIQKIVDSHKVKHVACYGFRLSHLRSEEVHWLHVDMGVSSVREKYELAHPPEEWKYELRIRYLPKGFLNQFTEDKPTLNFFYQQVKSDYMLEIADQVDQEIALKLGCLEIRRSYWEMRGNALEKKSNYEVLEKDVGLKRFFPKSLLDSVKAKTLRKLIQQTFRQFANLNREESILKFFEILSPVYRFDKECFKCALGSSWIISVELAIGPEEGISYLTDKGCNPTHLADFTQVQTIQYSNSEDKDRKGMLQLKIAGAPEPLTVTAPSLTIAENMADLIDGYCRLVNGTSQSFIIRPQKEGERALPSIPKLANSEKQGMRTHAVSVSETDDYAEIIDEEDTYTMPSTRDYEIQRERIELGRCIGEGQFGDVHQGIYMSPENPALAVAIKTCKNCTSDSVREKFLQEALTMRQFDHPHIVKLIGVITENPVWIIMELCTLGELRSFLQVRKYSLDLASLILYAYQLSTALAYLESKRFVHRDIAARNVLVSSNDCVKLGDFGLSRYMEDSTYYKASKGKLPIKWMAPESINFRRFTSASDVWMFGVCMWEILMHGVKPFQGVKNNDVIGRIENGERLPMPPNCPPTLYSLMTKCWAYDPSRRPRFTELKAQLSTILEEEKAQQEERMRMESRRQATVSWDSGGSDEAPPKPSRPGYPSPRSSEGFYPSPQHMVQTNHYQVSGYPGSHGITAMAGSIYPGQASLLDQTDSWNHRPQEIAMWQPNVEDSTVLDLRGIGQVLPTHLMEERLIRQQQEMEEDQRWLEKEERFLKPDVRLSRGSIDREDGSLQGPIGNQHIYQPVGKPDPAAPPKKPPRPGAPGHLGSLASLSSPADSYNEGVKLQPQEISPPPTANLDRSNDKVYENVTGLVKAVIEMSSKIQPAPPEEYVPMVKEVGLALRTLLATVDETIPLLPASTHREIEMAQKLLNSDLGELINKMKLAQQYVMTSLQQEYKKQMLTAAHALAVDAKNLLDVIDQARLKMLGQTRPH
Fibroblast growth factor 2 (Homo sapiens), sequence (P09038 whole entry, looked up): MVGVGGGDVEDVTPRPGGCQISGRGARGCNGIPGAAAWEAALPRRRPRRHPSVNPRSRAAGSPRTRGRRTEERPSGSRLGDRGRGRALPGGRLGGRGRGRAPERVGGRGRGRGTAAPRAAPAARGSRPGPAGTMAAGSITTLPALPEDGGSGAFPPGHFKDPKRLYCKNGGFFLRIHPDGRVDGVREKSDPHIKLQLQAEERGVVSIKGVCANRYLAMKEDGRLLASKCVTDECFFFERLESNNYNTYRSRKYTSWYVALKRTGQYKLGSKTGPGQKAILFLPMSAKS
Concanavalin-A (Canavalia ensiformis), sequence (P02866 whole entry, looked up): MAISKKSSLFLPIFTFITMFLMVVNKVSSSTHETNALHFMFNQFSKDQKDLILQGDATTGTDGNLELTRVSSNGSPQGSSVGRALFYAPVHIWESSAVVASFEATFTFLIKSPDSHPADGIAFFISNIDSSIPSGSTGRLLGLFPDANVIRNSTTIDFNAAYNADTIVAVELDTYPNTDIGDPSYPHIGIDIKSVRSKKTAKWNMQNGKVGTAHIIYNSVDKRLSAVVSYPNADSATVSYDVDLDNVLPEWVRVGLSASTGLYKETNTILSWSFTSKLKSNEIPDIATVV
Follistatin (Homo sapiens), sequence (P19883 whole entry, looked up): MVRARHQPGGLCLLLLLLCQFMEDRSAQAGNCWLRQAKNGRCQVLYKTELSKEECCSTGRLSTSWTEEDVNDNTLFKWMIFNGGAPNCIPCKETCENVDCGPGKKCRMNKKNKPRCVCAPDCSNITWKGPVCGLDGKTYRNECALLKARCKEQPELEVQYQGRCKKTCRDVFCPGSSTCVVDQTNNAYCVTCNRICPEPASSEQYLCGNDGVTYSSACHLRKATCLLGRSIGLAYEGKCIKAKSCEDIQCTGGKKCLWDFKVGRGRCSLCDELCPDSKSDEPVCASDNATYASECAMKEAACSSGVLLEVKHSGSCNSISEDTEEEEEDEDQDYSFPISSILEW
Albumin (Bos taurus), sequence (P02769 whole entry, looked up): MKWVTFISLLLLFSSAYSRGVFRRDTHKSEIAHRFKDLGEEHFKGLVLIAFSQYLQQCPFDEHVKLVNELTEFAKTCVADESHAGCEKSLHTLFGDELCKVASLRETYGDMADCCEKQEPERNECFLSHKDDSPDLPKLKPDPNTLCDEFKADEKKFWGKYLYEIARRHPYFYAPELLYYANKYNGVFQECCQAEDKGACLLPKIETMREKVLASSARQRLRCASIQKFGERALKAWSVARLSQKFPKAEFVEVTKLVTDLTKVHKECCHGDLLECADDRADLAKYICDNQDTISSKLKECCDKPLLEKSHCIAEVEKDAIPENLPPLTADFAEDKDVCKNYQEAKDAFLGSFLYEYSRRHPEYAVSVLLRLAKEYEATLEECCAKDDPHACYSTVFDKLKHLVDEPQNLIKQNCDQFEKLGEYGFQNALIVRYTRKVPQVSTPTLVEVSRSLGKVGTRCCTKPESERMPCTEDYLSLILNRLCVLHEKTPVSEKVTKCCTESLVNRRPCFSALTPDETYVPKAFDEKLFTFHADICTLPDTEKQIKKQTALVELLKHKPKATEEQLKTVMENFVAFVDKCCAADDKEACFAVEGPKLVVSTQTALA

| Compound | composite z-score (Albumin (Bos taurus)) | composite Z-score [1] | composite z-score [2] | composite z-score [3] | composite z-score [4] | composite z-score [5] | composite z-score [6] | composite z-score (Sam68 (KHDRBS1)) | composite z-score [7] | composite z-score [8] | composite z-score [9] | composite z-score [10] | composite z-score [11] | composite z-score [12] | composite z-score [13] | composite z-score [14] | z-score [15] | composite z-score (Lefty1) | composite z-score [16] | z-score [17] |
| --- | --- | --- | --- | --- | --- | --- | --- | --- | --- | --- | --- | --- | --- | --- | --- | --- | --- | --- | --- | --- |
| C#CCCCON=C1C[C@@H](O)[C@@H](O)[C@@H]2[C@@H]3C(=O)N(Cc4ccccc4)C(=O)[C@@H]3CC[C@@H]12 | 0.745 | 0.23 (inactive) | -0.03 | -0.178 | -0.103 | -0.0919 | -0.0209 | -0.492 | 0.0362 | -0.324 | 0.309 | -0.032 | 0.0147 | -0.691 | -0.0389 | 0.0054 | 0.477 | 0.19 | 0.249 | 0.807 (inactive) |
| COc1ccc(O[C@H]2C=C[C@@H](c3ccccc3)O[C@@H]2CON=C(C)C)cc1 | 0.0254 | 0.537 (inactive) | 0.201 | -0.0548 | 0.153 | 0.136 | -0.0187 | -1.05 | 0.0435 | 0.0731 | -0.732 | -1.11 | 0.433 | 0.152 | 0.234 | -0.287 | -0.541 | -0.0027 | 0.938 | 0.409 (inactive) |
| CC(CCN1CCCCc2nc(C)c(C)cc21)=NO[C@H](C)c1cn([C@H](CO)Cc2ccccc2)nn1 | 0.583 | 0.26 (inactive) | -0.0076 | -0.135 | -0.274 | 0.558 | -0.129 | 0.321 | 1.32 | 0.0631 | 0.566 | -0.556 | -0.0044 | 0.339 | 0.965 | 1.01 | 0.0726 | 1.08 | -0.154 | -1.09 (inactive) |
| CCOC(=O)[C@H](Cc1ccccc1)NC(=O)CCC1CC(OC(=O)NCc2cccc3ccccc23)CC2(CCCC(COC(=O)NCc3ccccc3)O2)O1 (stereo not given in full) | 0.561 | -0.0662 (inactive) | -0.0204 | -0.155 | 0.452 | 1.06 | -0.398 | 0.712 | 0.0223 | 0.649 | -0.198 | 0.3 | 0.172 | 0.0039 | 0.449 | 0.348 | -0.133 | 0.401 | -0.0623 | 0.877 (inactive) |
| Cc1cc2c(c(=O)o1)[C@@H](O)[C@H]1O[C@H]1C2=O | -0.293 | -0.0055 (inactive) | -0.0744 | -0.132 | -0.131 | -0.243 | -0.108 | 0.568 | 0.705 | 0.358 | 0.432 | 0.281 | 0.123 | -0.116 | 0.629 | 0.374 | -1.32 | 1.32 | 0.201 | 0.476 (inactive) |
